Tau fluor counter: counter-screen for tau fibril formation inhibitors. tau K18 P301L Alexa594 fluorescence, heparin fibrillization. actives 0.93% (n = 280,000). Potency, µM (series often up to 57.7 µM); further: nearly all actives have a fitted effect of over 55% in size
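Human tau K18 P301L (15 uM unlabeled, 0.24 uM Alexa 594-labeled) in 100 mM sodium acetate pH 7 with 20 uM heparin, 6 hr at 37 C. ThT 30 uM added, 1 hr ambient; Alexa 594 FP and total fluorescence read at 555/632 nm.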
Tau fibril ThT: inhibitors of human tau fibril formation, thioflavin T binding; Potency, µM (top dose mostly 57.4 µM), usual class: inhibitors; actives 2.1% (n = 270,000); AID 1460; P10636; recombinant tau K18 P301L, heparin-induced fibrillization, ThT fluorescence; further: nearly all actives have a fitted effect of over 55% in size
Target sequence (P10636 561-689 P618L limits assumed): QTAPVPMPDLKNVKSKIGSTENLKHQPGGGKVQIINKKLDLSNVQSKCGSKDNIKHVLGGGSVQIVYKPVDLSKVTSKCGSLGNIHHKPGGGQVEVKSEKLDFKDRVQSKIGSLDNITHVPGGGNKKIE
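Aggregation was driven by heparin (20 uM final) acting on recombinant tau […] bearing P301L in 100 mM sodium acetate pH 7; fibrils were detected with Thioflavin T.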
Tau FP inhib: blocks human tau fibril formation measured by polarization | P10636 | K18 P301L tau heparin fibrillization, Alexa594 FP, 6 h | Potency, µM (highest dose often 57.7 µM), usual class: inhibitors | actives 0.39% (n = 280,000); further: nearly all actives have a fitted effect of over 55% in size
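Heparin (20 uM) drove fibril formation of recombinant tau K18 P301L, 15 uM unlabeled with 0.24 uM Alexa 594 label, for 6 hr at 37 C in 100 mM sodium acetate pH 7. Fluorescence polarization (555/632 nm) read 1 hr after 30 uM ThT.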
FBPA coupling cs: inhibits coupling enzyme system, counter-screen for aldolase hits. AID 2472. activity change, negative = inhibition, % at 58.2 µM, hits read low. actives 0.67% (n = 290,000). coupling enzyme system counterscreen, AmpLite Red fluorescence; in the data active means activity change below about -30%
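First, compound is pin-transferred into glyceraldehyde-3-phosphate coupling-enzyme reagent at 57.5 uM final and held 10 min at RT. Next, substrate, coupling system and AmpLite Red are added. After 20 min RT, fluorescence (525/598 nm) is read.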
Numbers stand for hits; 0 = inactive; ? = inconclusive; - = no result given; ! = a repeat was not active; [ ] = remark or other dose. The list is not random: actives were taken first. Their share in the collection is about 2.7%. Unless noted, the call rests on the fitted dose curve; in most records, active means well fitted curve in the direction sought with a large enough effect; inconclusive means small, poorly fitted or top-dose-only effect, or another doubt; inactive means no such curve, though single readings can be large; an effect the other way counts as inactive or inconclusive.

SMILES	Tau fluor counter	Tau fibril ThT	Tau FP inhib	FBPA coupling cs
Oc1ccc(C=Nc2cccc3ccccc23)c(O)c1	-	-	-	-34.8
COc1ccc(CNc2ncncc2-c2ccc3c(c2)OCO3)c(OC)c1	0	0	0	0
NCCS	?	16µM	?	0
COc1cc(-c2noc(CN3CCN(c4cccc(Cl)c4)CC3)n2)cc(OC)c1OC	0	0	0	-
O=C1C(C2=C(O)c3ccccc3C2=O)=Nc2ccccc21	?	7.1µM	?	0
CCOc1ccc(NC(=O)c2cc(S(=O)(=O)N3CCc4ccccc43)ccc2F)cc1	?	0	0	-
CSc1nc(N(CCO)CCO)c2sc3nc(-c4ccco4)c4c(c3c2n1)CCC4	?	25.1µM	?	0
COc1ccc(-c2[nH]c(-c3ccc4c(c3)OCO4)nc2-c2ccccc2)cc1	14.1µM[quencher]	?	0	0
Cc1ccc(CNS(=O)(=O)c2ccc3[nH]c4c(c3c2)CCCC4)cc1	?	0	?	-
CCC(C)NC(=O)CSc1nc2cc3c(cc2c(=O)n1CCCCCC(=O)NCc1ccc2c(c1)OCO2)OCO3 (stereo not drawn)	0	0	0	-
Cc1ccc(NC(=O)c2cn(-c3ccccc3)nc2-c2ccccc2)cc1	0	0	0	-
CCN(c1ccccc1)S(=O)(=O)c1nnc(NC(=O)c2ccccc2OC)s1	0	3.2µM	0	0
Cn1nc(-c2ccccc2)cc1NC(=O)Nc1ccc(C(C)(C)C)cc1	12.6µM[quencher]	0	28.2µM	0
CC(=O)Oc1ccccc1N(C(C)=O)S(=O)(=O)c1ccc2ccccc2c1	0	0	0	0
Cc1cc(O)c(C=O)c2c1C(=O)Oc1c(COC(=O)/C=C/C(=O)O)c(O)c(C(=O)O)c(C)c1O2	0	8.9µM	3.5µM	0
COC(=O)c1ccc(OCC2c3cc(OC)c(OC)cc3CCN2C(=O)Cc2ccc(OC)c(OC)c2)cc1 (stereo not drawn)	0	0	0	-
CC1=Nc2cc(C(=O)NCCc3ccc(Cl)cc3)ccc2Sc2ccc(C)cc21	0	0	?	-
Cc1ccc(/C(N)=N/OC(=O)CCc2ccccc2)cc1	?	32µM	?	0
Cc1cccc(NC(=O)c2oc3ccccc3c2NC(=O)Cc2coc3ccc(C(C)C)cc23)c1	0	0	?	-
c1ccc(CC2CCN(C3=Nc4cccc5cccc3c45)CC2)cc1	0	?	0	0
OC[C@@H]1[C@@H](c2ccc(F)cc2)C(c2cccc(Cl)c2)=NN1c1ccccc1	39.8µM[quencher]	?	0	0
CCCCCCCCCCCCCCC[C@H](O)[C@@H](N)CO	0	0	0	0
COC(=O)c1ccc(C(=O)OC)c(NC(=O)N2CC3CCCN3c3ccccc32)c1 (stereo not drawn)	0	?	0	-
COc1ccnc(CSC(N)=Nc2ccc(F)cc2)c1	0	28.2µM	?	0
CC(C)NC(=O)Cn1c(=O)nc(-c2ccccc2)c2ccccc21	0	0	0	-
SMILES	Tau fluor counter	Tau fibril ThT	Tau FP inhib	FBPA coupling cs
C=CCn1c(C)cc(-c2csc(NC)n2)c1C	0	0	0	0
CCCn1c(C)cc(-c2csc(N)n2)c1C	?	16µM	?	0
O=C(O)c1ccc(N/N=C/c2cc3ccccc3nc2Cl)cc1	-	-	-	0
CCS(=O)(=O)c1ccc(N=Nc2ccc(O)c3ncccc23)c(OC)c1	?	?	0	0
O=C1CSC(=S)N1/N=C/c1ccc(O)c(O)c1O	?	3.55µM	7.08µM	-59.1
O=c1c(Br)c(N2CCCC2)cnn1-c1ccccc1	0	0	0	0
O=[N+]([O-])c1ccc(/C=C/C2=NN(c3ccccc3)C(c3ccco3)C2)cc1 (stereo not drawn)	?	3.5µM	0	0
O=C(O)CN(CC(=O)O)Cc1cc2c(-c3ccccc3C(=O)O)c3cc(CN(CC(=O)O)CC(=O)O)c(=O)cc-3oc2cc1O	0	?	22.4µM	0
CCOC(=O)Cc1csc(NC(=O)c2sc3nc4c(C)cc(C)cc4cc3c2N)n1	?	16µM	0	0
O=[N+]([O-])c1c(NCCO)cc(N2CCCCCC2)c2nonc12	-	-	-	0
Cc1cccc(NC(=O)CSc2nc3c(oc4ccccc43)c(=O)n2Cc2ccco2)c1	0	0	0	-
C/C=C/C=N/Nc1nc(-c2ccc([N+](=O)[O-])cc2)cs1	?	3.5µM	0	0
O=C1c2ccc([N+](=O)[O-])cc2NC(c2ccco2)N1/N=C/c1ccco1 (stereo not drawn)	?	13µM	0	0
COc1ccc(Nc2nc(-c3ccccc3)nc3ccccc23)c(OC)c1	25.1µM[quencher]	?	0	0
Cc1n[nH]c(C)c1S(=O)(=O)N1CCCC(C(=O)Nc2ccc(Cl)cc2)C1 (stereo not drawn)	0	0	0	-
CCC(=O)OCC(=O)[C@@]1(OC(=O)CC)[C@H](C)C[C@@H]2[C@@H]3[C@H]([C@@H](O)C[C@@]21C)[C@]1(C)C=CC(=O)C=C1C[C@@H]3Cl	-	-	-	0
CCOc1ccc(-c2nc(SCC(=O)Nc3ccc4c(c3)OCCO4)c(-c3ccc(F)cc3)[nH]2)cc1	14.1µM[quencher]	0	0	-
CC(C)(C)OC(=O)[C@H](Cc1ccccc1)NC(=O)c1[nH]cnc1C(=O)Nc1ccc(Cl)cc1	?	0	13µM	0
Cc1ccc(-c2nn(-c3ccccc3)cc2C(=O)Nc2ccc(C(=O)O)cc2)cc1	0	0	0	0
O=C(O)CCCN1C(=O)/C(=C/C=C/c2ccco2)SC1=S	0	3.16µM	?	0
COc1ccc(-c2ccc(/C=C3/C(=N)N4C(C)=CSC4=NC3=O)o2)c([N+](=O)[O-])c1	?	2.2µM	0	0
O=C1CCc2ccccc2N1	0	0	0	0
On1onc2c3cc(-c4ccccc4)nc3ccc21	12.6µM[quencher]	3.98µM	?	0
COc1ccc(C(=O)OC(C(=O)c2ccc(C)cc2)c2ccccc2)cc1 (stereo not drawn)	0	0	0	0
O=C(Nc1cccc(N=Cc2cc(Cl)cc(Br)c2O)c1)c1ccco1	0	16µM	0	0
SMILES	Tau fluor counter	Tau fibril ThT	Tau FP inhib	FBPA coupling cs
Cc1cc(N)n2ncc(-c3ccccc3)c2n1	?	?	0	0
Cc1ccc(NC(=O)NCCOCCn2c(=O)oc3ccccc32)cc1C	0	0	0	-
Cc1cc(Nc2cccc(Cl)c2)nc2ccc(NC(=O)Cc3ccc(Cl)cc3)cc12	3.55µM[quencher]	?	?	-
COC(=O)c1cc(NC(=O)Nc2cccc(Cl)c2)ccc1Cl	7.94µM[quencher]	?	7.94µM	0
Cc1ccc(NNC(=S)Nc2ccc(C(C)C)cc2)c(C)c1	?	14.1µM	0	0
CC(=O)Nc1ccc(S(=O)(=O)NC2(C(F)(F)F)NC(=O)N(CCc3ccc(F)cc3)C2=O)cc1 (stereo not drawn)	0	0	0	-
COc1ccc2cc(CNc3ccc(C)cc3)c(=O)n(CC(=O)Nc3ccc(OC)c(Cl)c3)c2c1	?	0	?	-
CCOC(=O)c1ccc(NC(=O)c2cn(-c3ccccc3)nc2-c2ccc(OC)c(OC)c2)cc1	?	?	10µM	-
COc1ccc(NC(=O)C(c2ccccc2)c2ccccc2)cn1	0	0	0	0
COc1cccc(-n2c(C)nn(CCOc3ccccc3)c2=O)c1	0	0	0	0
Cc1ccc(-c2nnc(SCC(=O)c3ccc(Cl)cc3)n2-c2ccccc2)cc1	0	0	0	-
CN(C)c1nc(=NCc2ccco2)ss1	0	8.91µM	14.1µM	-55.9

Assay outcomes as filed in PubChem.
